# GDH-TPI inh – counter-screen for M. tuberculosis FBA inhibitors: GDH-TPI coupled enzymes | actives 1.2% (n = 360,000) | AID 588335 | inhibition, % at 4.8 µM | GDH-TPI coupled enzyme counterscreen, NADH absorbance
# FBA Mtb inh – inhibits M. tuberculosis FBA enzyme. purified M. tuberculosis FBA, fluorescence read-out. actives 2.3% (n = 360,000). inhibition, % at 1 µM. P9WQA3; in the data active = inhibition above about 27%
# Target sequence (P9WQA3 whole entry, looked up): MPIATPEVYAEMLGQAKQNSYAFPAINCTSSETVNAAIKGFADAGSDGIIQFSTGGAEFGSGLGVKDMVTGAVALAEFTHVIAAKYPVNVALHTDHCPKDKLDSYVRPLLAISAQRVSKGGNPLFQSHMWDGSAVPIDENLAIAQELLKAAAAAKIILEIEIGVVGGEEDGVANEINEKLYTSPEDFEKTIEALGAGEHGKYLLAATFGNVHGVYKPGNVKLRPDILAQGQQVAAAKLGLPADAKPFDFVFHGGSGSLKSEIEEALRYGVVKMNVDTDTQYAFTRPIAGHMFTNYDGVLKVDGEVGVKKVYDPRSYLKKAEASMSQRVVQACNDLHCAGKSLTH
# Vc quorum ag – inducers of Vibrio cholerae quorum light production without autoinducers. V. cholerae BH1578 lux reporter, luminescence, 6 h. activation, % at 18.7 µM. actives 0.16% (n = 350,000); in the data active = activation mostly above about 9.7%, no sharp cut-off
# CCHFV vOTU inh – CCHFV vOTU protease inhibition; inhibition, % at 11.5 µM; AID 651958; Pep-AMC fluorescence; actives 0.55% (n = 370,000)
# A number is an active result; - = inactive; . = not tested or not shown; + = active, no number. A selection: hits, their analogues and other compounds. The true share with any hit is near 3.9%. Cut-off read from the data, not from the text of the source, unless noted: active = inhibition above about 30%; inactive = the rest.
SMILES,GDH-TPI inh,FBA Mtb inh,Vc quorum ag,CCHFV vOTU inh
Cc1cc(OCc2cn(CC(=O)c3ccc(O)cc3)nn2)ccc1[N+](=O)[O-],41,-,-,-
c1ccc(C(c2nnnn2Cc2ccco2)N2CCN(C3CCCC3)CC2)cc1 (centres undefined),-,-,.,-
O=C(N/N=C/c1ccc(O)cc1)c1ccc(NC(=O)c2ccccc2Br)cc1,42,-,-,-
Cc1cc(Nc2ccccc2Cl)c2ccccc2n1,36.5,-,-,-
CCNc1nc(C)c(CN(C(C)=O)c2ccccc2)nc1C#N,-,125.9,-,-
Cc1ccc(C(=O)COC(=O)c2cc(Cl)nc3ccccc23)cc1,-,-,-,-
COC(=O)c1ccc(NC2CC(=O)N(c3ccccc3C)C2=O)cc1 (centres undefined),-,-,-,-
CCN(CC(=O)NCc1ccccc1Cl)CC(=O)Nc1c(F)cccc1F,44.2,-,-,-
COc1ccc(OC(=O)OCc2ccccc2)cc1,-,-,-,-
CN1c2ccccc2C(O)=C(C(=S)Nc2ccccc2)S1(=O)=O,31.5,-,-,-
CS(=O)(=O)c1ccc2nc(NC(=O)c3ccc(=O)[nH]c3)sc2c1,82.6,-,-,-
O=c1c2ccccc2nc(/C=C/c2ccccc2)n1CCCO,35.0,-,-,-
Cc1cc(NCCCN(C)C)n2c(nc3ccccc32)c1C#N,-,+,-,-
CSc1ccccc1C(=O)NC1CCCC1,-,-,-,-
CN(C)c1ccc(C(=O)Nc2ccc(S(=O)(=O)NC3=NCCCCC3)cc2)cc1,33,-,-,-
O=[N+]([O-])c1ccc2[nH]c(O)c(N=NC3CCS(=O)(=O)C3)c2c1 (centres undefined),59,-,-,-
Cc1cc[n+](-c2[nH]c(=O)sc2/C=N/NC([S-])=Nc2ccccc2)cc1C,52,-,-,-
Cc1c(C)c2c(OCC(=O)Nc3ccc(CCO)cc3)cc3c(c2oc1=O)CCC(C)(C)O3,-,+,-,-
CC1=NN(C(=O)Cn2nc([N+](=O)[O-])c(Br)c2C)C(O)(C(F)(F)F)C1 (centres undefined),-,-,-,-
CSCCC(c1nc2ccccc2[nH]1)n1c(-c2ccc(C)cc2)nc2ccccc21 (centres undefined),.,.,.,-
COc1cc(/C=N/NC(N)=S)ccc1OCC(=O)Nc1ccc(C)cc1,39.8,-,-,-
O=C(Cn1c(C(=O)O)cc2ccccc21)c1ccccc1,-,-,-,-
CCOc1ccccc1C(=O)N1CCN(c2ccc(C(F)(F)F)cn2)CC1,-,-,-,-
COc1cc(/C=N\N=C2/SC(CC(=O)O)C(=O)N2c2ccc(O)cc2)ccc1O (centres undefined),32,-,-,-
NNC(=O)Cn1c(-c2ccccn2)nc2ccccc21,-,-,-,-
SMILES,GDH-TPI inh,FBA Mtb inh,Vc quorum ag,CCHFV vOTU inh
COCCCN1C(=O)C(CC(=O)NC2CCCC2)CC(C(=O)N2CCOCC2)=C1C (centres undefined),-,-,-,-
C#CCN(C(=O)c1ccc(OC2CCN(C(=O)CCOC)CC2)cc1)C1CCCCC1,-,-,-,-
CCCN(CCC)CC(=O)Nc1cccc2c1OCO2,-,-,.,-
CC1(C)CC(=O)C2=C(C1)Nc1ccccc1NC2c1ccc2c(c1)OCO2 (centres undefined),41,-,-,-
CCN(CC)S(=O)(=O)c1ccc(N/N=C(\C)c2ccncc2)nc1,38,-,-,-
CCOC(=O)C1CCN(C(=O)c2cc3c(=O)n4ccccc4nc3s2)CC1,-,159,-,-
C/C(=N\NC(=O)c1csc2ccccc12)c1ccc(O)cc1,-,-,-,-
CC1(C(=O)NCc2ccc(Cl)cc2)CCN1C(=O)Cc1cccc2ccccc12 (centres undefined),-,-,-,-
CCOc1ccc(C2/C(=C(/O)c3ccc(S(=O)(=O)N4CCCCC4)cc3)C(=O)C(=O)N2CCCOC)cc1OC (centres undefined),-,-,.,-
CCN(C)c1ccc(/C=N\n2nnnc2N)cc1,-,28.1,-,-
Cc1ccccc1C(=O)N=c1sccn1C,-,-,-,-
C=CC[C@@H](Cc1ccc(F)cc1)C(=O)OC[C@@H]1CCCN1C(=O)[C@@H](CC=C)CC(=O)N(CCO)Cc1ccccc1,-,-,-,-
COc1ccc(/C=C/C(=O)Nc2nnc(C(C)C)s2)cc1OC,34,-,-,-
CCCCc1cc(=O)oc2c(C)c(OCC(=O)NCC3CCC(C(=O)O)CC3)ccc12 (centres undefined),-,-,-,-
CCOC(=O)N/N=C/c1ccc(N(CC)CC)cc1O,41,-,-,-
CCOC(=O)CSc1nc(C)cc(=O)[nH]1,-,-,-,-
N#Cc1c(C(F)(F)F)cc(-c2cccs2)nc1SCC(=O)O,37,-,-,-
COc1ccccc1N1CCN(C(=O)CCCCCn2c(=S)[nH]c3cc4c(cc3c2=O)OCO4)CC1,-,-,-,-
CN(C)S(=O)(=O)c1cccc(C(=O)N2CCN(C(=O)C3CCCO3)CC2)c1 (centres undefined),-,-,-,-
Cc1ccc(C(=O)NNC(=O)CCCCC(=O)NNC(=O)c2ccc(C)cc2)cc1,-,-,-,-
Cc1ccc(S(=O)(=O)Nc2cccc3cccnc23)c([N+](=O)[O-])c1,-,-,-,-
COc1ccc(OC)c(-c2cc(C(=O)N3CCCc4ccccc43)no2)c1,34,-,-,-
O=C(Cc1ccccc1)Nc1ccc2oc(-c3cccnc3)nc2c1,-,112,.,-
Cc1nn(C)cc1CN(C)C(=O)CCc1nnc(CCC2CCCCC2)o1,-,-,-,-
COc1ccc(C(=O)N/N=C/c2sc(=O)n(Cc3cccc(C(=O)O)c3)c2Cl)cc1,36,-,-,-
SMILES,GDH-TPI inh,FBA Mtb inh,Vc quorum ag,CCHFV vOTU inh
O=C(/C=C/Nc1ccccc1C(=O)O)c1cccs1,-,-,-,-
Cc1c(C)n2c(SCC(=O)Nc3ccc4c(c3)OCCO4)nnc2[nH]c1=O,-,-,-,-
COc1cc2cc(C(=O)NCCc3ccccc3)[nH]c2cc1OC,-,160,-,-
Cc1cc(=O)oc2c(C)c(OC(C)C(=O)NCCCN3CCOCC3)ccc12 (centres undefined),-,-,-,-
NC(=O)c1cc2cc(Cc3ccccc3Cl)ccc2oc1=O,-,-,-,-
c1ccc(C(c2nnnn2C2CCCCC2)N2CCc3ccccc3C2)nc1 (centres undefined),-,69,-,.
C=CCN(CC=C)c1ccc(N2C(=O)C3CCCCC3C2=O)cc1[N+](=O)[O-] (centres undefined),-,-,-,-
O=C(OCC(=O)N1CCC(Cc2ccccc2)CC1)c1cc(Br)ccc1O,-,-,-,-
O=C1CCN(Cc2ccc(O)cc2)CCN1CCO,34.4,-,-,-
COc1ccc(C2=CC(=O)CCC2)cc1,-,-,-,-
CCc1ccc2[nH]cc(S(=O)(=O)c3ccc(C)c(C)c3)c(=O)c2c1,-,-,-,-
CC(C)CC(N)c1csc(Nc2ccc(C(=O)c3ccccc3)cc2)n1 (centres undefined),-,-,-,-
CCCS(=O)(=O)c1c(S(=O)(=O)CCC)c2cnccn2c1C(=O)c1ccc(OC)cc1,-,-,-,-
c1coc(C2OCC3(CO2)COC(c2ccco2)OC3)c1 (centres undefined),-,-,-,-
CCCCOc1ccc(C(=O)N/C(=C/C=C/c2ccccc2)C(=O)NCCO)cc1,31,-,-,-
Cc1cc(C(=O)N2CCN(S(=O)(=O)c3ccccc3)CC2)c(C)o1,-,-,-,-
CC(=O)c1ccc(Nc2nc(C(N)CC(C)C)cs2)cc1 (centres undefined),32.0,-,-,-
